This is an account of results in PubChem BioAssay (NCI).

About 83,000 compounds went through this panel and 20% of them were active in at least one assay; those are over-represented in the sample as a whole.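 The test compound was applied at a single concentration to cells in 96-well plates for 48 hours, and percent growth was recorded.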 A number with no mark means an inactive call. Calls of active or inactive are those of the source. How the source made its calls: active means growth percent below 10; inactive means the rest.

Holding throughout (test): NCI-60 one-dose screen, 48 h (100 = growth as untreated, 0 = no growth, -100 = all killed)
The test system of one assay is HCT-15 colon. The conditions noted are these: 10 µM unless noted.
Another assay relates to HT29 colon. The conditions noted are these: 10 µM unless noted.
The next assay deals with SNB-75 CNS. The conditions noted are these: 10 µM unless noted.
In a further assay the test system is SNB-19 CNS. The conditions noted are these: 10 µM unless noted.
Another assay deals with U251 CNS. The conditions noted are these: 10 µM unless noted.
In another assay the test system is PC-3 prostate. The conditions noted are these: 10 µM unless noted.
For a further assay, the system named is SK-MEL-5 melanoma. The conditions noted are these: 10 µM unless noted.
The test system of a further assay is UACC-62 melanoma. The conditions noted are these: 10 µM unless noted.
Another assay concerns LOX IMVI melanoma. The conditions noted are these: 10 µM.
The next assay relates to SK-MEL-28 melanoma. Particulars: 10 µM unless noted.
A further assay has as its system SK-MEL-2 melanoma. Particulars: 10 µM unless noted.
Another assay has as its system EKVX NSCLC. The conditions noted are these: 10 µM unless noted.
A further assay relates to SN12C renal. Particulars: 10 µM unless noted.
The subject of another assay is UO-31 renal. The conditions noted are these: 10 µM unless noted.
The test system of a further assay is TK-10 renal. Particulars: 10 µM unless noted.
In a further assay the test system is ACHN renal. Particulars: 10 µM unless noted.
In the next assay the test system is CAKI-1 renal. The conditions noted are these: 10 µM unless noted.
Another assay deals with A498 renal. Particulars: 10 µM unless noted.
The test system of a further assay is CCRF-CEM leukemia. The conditions noted are these: 10 µM unless noted.
For a further assay, the system named is MOLT-4 leukemia. Particulars: 10 µM unless noted.

As to `Cc1ccc2nc(N)nnc2c1`, the growth in the assay on HCT-15 colon was 102%; in the assay with HT29 colon, 112%; in the assay with SNB-75 CNS it was 90.5%; in the assay on SNB-19 CNS, 102%; with U251 CNS, 111%; in the assay with PC-3 prostate, 96%. The growth was 108% in the assay with SK-MEL-5 melanoma; 105% with UACC-62 melanoma; 100% in the assay on LOX IMVI melanoma; 110% in the assay with SK-MEL-28 melanoma; 107% in the assay on SK-MEL-2 melanoma; 113% with EKVX NSCLC. The growth is 98.4% with SN12C renal; 87.5% with UO-31 renal; 108% in the assay on TK-10 renal; 108% in the assay with ACHN renal; 83.7% with CAKI-1 renal; 95.2% in the assay with A498 renal. Further, the values for the growth in the assay with CCRF-CEM leukemia and in the assay with MOLT-4 leukemia were 102% and 100%, respectively.

Turning to `CCN(C(=O)Nc1ccccc1Cl)c1ccccc1`, the growth in the assay with HCT-15 colon was 94.1%; with HT29 colon, 101%; with SNB-75 CNS, 117%; in the assay on SNB-19 CNS, 103%; with U251 CNS, 96.8%; in the assay with PC-3 prostate, 94.6%. Further, the growth with SK-MEL-5 melanoma is 101%; in the assay with UACC-62 melanoma, 104%; in the assay with LOX IMVI melanoma, 96.5%; with SK-MEL-28 melanoma, 113%; in the assay with SK-MEL-2 melanoma it was 114%; in the assay with EKVX NSCLC, 111%. Also, the growth with SN12C renal was 113%; with UO-31 renal, 91.4%; in the assay with TK-10 renal, 121%; with ACHN renal, 96.2%; with CAKI-1 renal it was 96.2%; in the assay on A498 renal it was 102%. Also, in the assay with CCRF-CEM leukemia, the growth is 110%.

For the compound `CCOC(OCC)C(=O)c1ccccc1`, the growth in the assay on HCT-15 colon is 104%; in the assay on HT29 colon it was 92.7%; in the assay with SNB-75 CNS it was 94.1%; in the assay on SNB-19 CNS, 103%; with U251 CNS, 95%; with PC-3 prostate, 85%. In addition, the growth in the assay on SK-MEL-5 melanoma is 96.1%; with UACC-62 melanoma it was 111%; in the assay on LOX IMVI melanoma, 95.4%; in the assay with SK-MEL-28 melanoma, 104%; in the assay on SK-MEL-2 melanoma it was 88.8%; in the assay with EKVX NSCLC it was 109%. The growth with SN12C renal is 101%; with UO-31 renal it was 82.6%; in the assay with TK-10 renal, 84.1%; in the assay on ACHN renal it was 99.3%; in the assay on CAKI-1 renal, 107%; with A498 renal it was 94%. In addition, the results for the growth with CCRF-CEM leukemia and in the assay with MOLT-4 leukemia were 99.8% and 124%, respectively.

Regarding `CC(c1ccccc1)N1C(=O)CSC1=S` (configuration not stated), the growth in the assay with HCT-15 colon is 9.14% (active); with HT29 colon, 1.08% (active); in the assay on SNB-75 CNS it was 19.9%; with SNB-19 CNS, 104%; in the assay with U251 CNS, 17.3%; in the assay on PC-3 prostate it was 45.2%. The growth is 34.8% in the assay on SK-MEL-5 melanoma; 34.5% with UACC-62 melanoma; 16.1% in the assay with LOX IMVI melanoma; 46.9% in the assay with SK-MEL-28 melanoma; 1.02% (active) in the assay with SK-MEL-2 melanoma; 52.1% in the assay with EKVX NSCLC. Besides, the growth with SN12C renal was 62.4%; in the assay on UO-31 renal, 49.2%; in the assay on TK-10 renal, 42.3%; in the assay with ACHN renal it was 50.7%; with CAKI-1 renal, 61.1%; in the assay on A498 renal it was 78.1%. The growth with CCRF-CEM leukemia was 63.8%; in the assay with MOLT-4 leukemia, 28.3%.

On to `Nc1ccc2c(c1)Cc1cc(N)c(N)cc1-2`, for which the growth was 108% in the assay on HCT-15 colon; 95.9% in the assay on HT29 colon; 96% in the assay with SNB-75 CNS; 95.6% in the assay on SNB-19 CNS; 86% in the assay on U251 CNS; 96.3% with PC-3 prostate. Besides, the growth in the assay with SK-MEL-5 melanoma was 93.4%; in the assay with UACC-62 melanoma, 94%; with LOX IMVI melanoma it was 97%; in the assay on SK-MEL-28 melanoma, 107%; in the assay with SK-MEL-2 melanoma, 88.8%; in the assay on EKVX NSCLC, 88.6%. The growth in the assay on SN12C renal is 93.3%; with UO-31 renal, 91.4%; in the assay with TK-10 renal, 119%; in the assay with ACHN renal it was 101%; in the assay on CAKI-1 renal, 102%; in the assay on A498 renal it was 98.8%. The growth with CCRF-CEM leukemia was 105%.

Turning to `CCOc1ccc(NC(=S)N2CCC(CCCC3CCN(C(=S)Nc4ccc(OCC)cc4)CC3)CC2)cc1`, the growth was 84% in the assay with HCT-15 colon; 87.7% in the assay with HT29 colon; 80.3% with SNB-75 CNS; 96% in the assay with SNB-19 CNS; 95.1% with U251 CNS; 99% with PC-3 prostate. Also, the growth was 42.2% in the assay with SK-MEL-5 melanoma; 83.7% in the assay on UACC-62 melanoma; 95.5% in the assay on LOX IMVI melanoma; 94.9% with SK-MEL-28 melanoma; 104% in the assay with SK-MEL-2 melanoma; 60.5% in the assay on EKVX NSCLC. Further, the growth with SN12C renal was 95.9%; in the assay with UO-31 renal it was -7.89% (active); in the assay on TK-10 renal, 96.9%; with ACHN renal, 82.8%; in the assay on CAKI-1 renal, 69.7%; in the assay with A498 renal, 79%. In addition, the figures for the growth with CCRF-CEM leukemia and in the assay with MOLT-4 leukemia were 81.6% and 73.7%, respectively.

In the case of `Nc1ncnc2c1ncn2C1OC(CO)C2OC21` (configuration not stated), the growth with HCT-15 colon is 108%; in the assay with HT29 colon it was 101%; with SNB-75 CNS, 106%; in the assay on SNB-19 CNS it was 118%; with U251 CNS, 95.7%; in the assay with PC-3 prostate, 95.8%. Moreover, the growth with SK-MEL-5 melanoma is 101%; in the assay on UACC-62 melanoma, 100%; with LOX IMVI melanoma, 99.2%; in the assay with SK-MEL-28 melanoma, 111%; with SK-MEL-2 melanoma, 95.2%; with EKVX NSCLC, 105%. In addition, the growth was 95.7% in the assay on SN12C renal; 100% in the assay with UO-31 renal; 99% in the assay with TK-10 renal; 116% in the assay on ACHN renal; 106% with CAKI-1 renal; 85.4% in the assay with A498 renal. Further, the growth with CCRF-CEM leukemia is 105%; with MOLT-4 leukemia, 111%.

Consider `Cc1cccc(C)c1NC(=S)/N=C\c1c(O)[nH]c(=O)[nH]c1=O`, for which the growth in the assay on HCT-15 colon was 107%; in the assay with HT29 colon it was 95.7%; in the assay on SNB-75 CNS, 85.1%; with SNB-19 CNS, 103%; in the assay on U251 CNS, 96.8%; in the assay with PC-3 prostate, 96%. Besides, the growth was 96.3% with SK-MEL-5 melanoma; 90.9% in the assay with UACC-62 melanoma; 98.2% with LOX IMVI melanoma; 111% in the assay on SK-MEL-28 melanoma; 103% in the assay on SK-MEL-2 melanoma; 77.3% in the assay with EKVX NSCLC. In addition, the growth in the assay on SN12C renal was 98.5%; with UO-31 renal, 89.5%; in the assay on TK-10 renal it was 106%; with ACHN renal it was 102%; in the assay on CAKI-1 renal, 96.5%; with A498 renal it was 103%. For the same compound, the growth in the assay with CCRF-CEM leukemia is 98.9%.
